Rv3671c inh – inhibits the M. tuberculosis serine protease Rv3671c; P9WHR9; inhibition, % at 5.96 µM; 0.048% of 320,000 active; AID 2606; in the data active = inhibition above about 38%;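 note: extracellular domain of Rv3671c used as enzyme; 0% = enzyme with DMSO and 100% = no enzyme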
Mtb betalactam – beta-lactam sensitization of Mtb H37Rv; M. tuberculosis H37Rv growth with meropenem, percent inhibition; inhibition, % at 25 µM; 0.27% of 330,000 active; AID 434955; call rule not given here;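 note: growth measured after seven days incubation then overnight dye step; 0% = bacteria only wells and 100% = bacteria with antibiotic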
SSB-PriA inh – K. pneumoniae PriA-SSBct interaction inhibition; 0.6% of 430,000 active; AlphaScreen SSBct-PriA binding, biotinylated peptide; inhibition, % at 33 µM; in the data active = inhibition mostly above about 37%, no sharp cut-off; inactive = mostly below about 20%;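 note: plate controls were negative control peptide for no effect and reference peptide for full effect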
Mtb FBA inh – inhibitors of M. tuberculosis fructose-bisphosphate aldolase | P9WQA3 | purified M. tuberculosis FBA, fluorescence read-out | inhibition, % at 1 µM | 2.3% of 360,000 active | AID 588726;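 note: 0% = vehicle and 100% = reference inhibitor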
Target sequence (P9WQA3 whole entry, looked up): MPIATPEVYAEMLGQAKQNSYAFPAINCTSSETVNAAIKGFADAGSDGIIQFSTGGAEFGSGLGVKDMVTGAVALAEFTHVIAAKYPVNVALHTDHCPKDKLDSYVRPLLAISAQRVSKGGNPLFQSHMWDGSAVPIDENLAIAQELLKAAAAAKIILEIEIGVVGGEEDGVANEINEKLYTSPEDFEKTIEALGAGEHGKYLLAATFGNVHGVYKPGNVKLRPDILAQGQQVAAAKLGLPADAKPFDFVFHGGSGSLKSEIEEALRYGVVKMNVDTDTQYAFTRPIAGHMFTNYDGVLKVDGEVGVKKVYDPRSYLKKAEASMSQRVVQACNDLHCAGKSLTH
GDH-TPI counter-1 – inhibits GDH-TPI coupling enzymes, artifact for Mtb FBA screen; GDH-TPI coupled enzyme counterscreen, NADH absorbance; inhibition, % at 4.8 µM; 1.2% of 360,000 active; AID 588335; in the data active = inhibition above about 30%;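 note: 0% = DMSO wells and 100% = wells lacking the enzyme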
Mtb UGM inh – inhibitors of M. tuberculosis UDP-galactopyranose mutase; P9WIQ1; purified UGM, fluorescence polarization probe displacement; inhibition, % at 10 µM; 0.06% of 320,000 active; in the data active = inhibition above about 10%, passing the limit was not always enough; inconclusive = no clear call, values can overlap the other calls
Target sequence (P9WIQ1 whole entry, looked up): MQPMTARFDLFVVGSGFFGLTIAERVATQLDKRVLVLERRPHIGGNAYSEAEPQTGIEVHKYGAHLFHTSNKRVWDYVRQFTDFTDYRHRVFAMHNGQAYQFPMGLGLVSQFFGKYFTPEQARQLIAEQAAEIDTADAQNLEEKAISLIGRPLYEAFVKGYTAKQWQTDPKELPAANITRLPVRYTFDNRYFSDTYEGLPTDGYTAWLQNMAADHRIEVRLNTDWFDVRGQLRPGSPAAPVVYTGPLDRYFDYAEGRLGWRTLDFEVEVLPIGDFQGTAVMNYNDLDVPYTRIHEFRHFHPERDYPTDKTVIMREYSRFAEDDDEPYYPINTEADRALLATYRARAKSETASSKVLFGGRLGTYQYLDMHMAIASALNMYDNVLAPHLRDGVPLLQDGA
Mtb FBA inh conf – Mtb FBA inhibition, confirmed. shares compounds with Mtb FBA inh. purified M. tuberculosis FBA, fluorescence read-out. inhibition, % at 1 µM. 78% of 5,600 active;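 note: 0% = vehicle wells and 100% = reference inhibitor wells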
GDH-TPI counter-2 – counter-screen for M. tuberculosis FBA inhibitors: GDH-TPI coupled enzyme inhibition | shares compounds with Mtb FBA inh | GDH-TPI coupled enzyme counterscreen, fluorescence | inhibition, % at 1 µM | 81% of 5,600 active; in the data active = inhibition above about 10%
GDH-TPI DR – GDH-TPI dose response counter-screen for Mtb FBA; shares compounds with Mtb FBA inh; GDH-TPI coupled enzyme assay, fluorescence, artifact counterscreen; IC50, µM; 79% of 170 active; AID 652145; call rule not given here
An asterisk follows results filed as active; i = inactive; ? = inconclusive; nt = no result shown; + = active, no number. This is a sample that favours compounds with a hit; in the whole collection about 3.2% have one here. Cut-off read from the data, not from the text of the source, unless noted: active = inhibition above about 27%; inactive = the rest.

SMILES	Rv3671c inh	Mtb betalactam	SSB-PriA inh	Mtb FBA inh	GDH-TPI counter-1	Mtb UGM inh	Mtb FBA inh conf	GDH-TPI counter-2	others
COc1ccc2ccccc2c1C1NC(=O)c2ccccc2N1 (stereo not drawn)	nt	nt	-2.8	43.8*	6.0	nt	102.0*	73.8*
Cc1cc(=O)oc2cc(OCC(=O)NCCCn3ccnc3)ccc12	-7.5	-6.3	-23.9	17.3	11.3	2.4	nt	nt
O=C1NC(=O)C(=Cc2cc3c(cc2[N+](=O)[O-])OCO3)C(=O)N1	-5.1	0.7	-1.2	4.2	21.9	1.1	nt	nt
Cc1cc(Br)c(S(=O)(=O)NCc2ccccn2)cc1C	nt	nt	7.0	nt	nt	nt	nt	nt
COc1cc(/C=N\NC(=O)c2c(C)nc3cc(C)ccn23)ccc1O	-3.6	1.9	nt	3.9	29.2	0.2	nt	nt
CC(C)(C)OC(=O)C[C@@H]1C/C=C/C[C@H](CC(=O)NCCO)C(=O)N2CCC[C@@H]2COC1=O	nt	nt	-3.2	nt	nt	nt	nt	nt
CC1CC(C)CN(c2oc(-c3ccccc3F)nc2C#N)C1 (stereo not drawn)	7.0	1.4	49.8*	59.6*	9.5	-1.8	101.1*	77.5*
O=c1c2ccccc2c(/C=N/c2n[nH]c(CCCO)n2)c(O)n1-c1ccccc1Cl	-17.7	-3.5	nt	30.3*	8.2	1.2	73.4*	57.4*
NC(=O)c1c(NC(=O)C(=O)N2CCOCC2)sc2c1CCC2	-4.1	-4.8	-0.1	33.5*	19.7	-1.2	117.1*	89.0*
O=C(Nc1ccc(-c2nc3ccccc3o2)cc1)c1cc(-n2cnnc2)ccc1Cl	-20.6	67.7	-0.7	8.3	22.9	1.5	nt	nt
COc1ccc2c(=O)c(Oc3ccc(C(=O)NCc4ccco4)cc3)c(C)oc2c1	nt	nt	-2.0	nt	nt	nt	nt	nt
Cc1cc(=O)n2[nH]cc(-c3ccccc3)c2n1	nt	-1.3	-6.1	33.9*	6.8	1.1	73.5*	60.4*
Cn1ccc(/C=N/N=C2NC(=O)CS2)n1	nt	nt	i	nt	nt	nt	nt	nt
Cn1c(=O)c2cc(NC(=O)NCc3ccccc3)ccc2n1C/C=C/c1ccccc1	nt	nt	nt	77.2*	7.1	nt	98.7*	60.3*
C=COCCCNc1ncnc2sc(-c3ccccc3)cc12	-17.8	47.0	-2.3	38.1*	12.9	0.8	51.4*	40.1*
COc1cc(/C=N\Nc2ncnc3nc[nH]c23)cc(OC)c1OC	nt	nt	-14.0	nt	nt	nt	nt	nt
CC(C)C(=O)NCC1CN(c2ccc(F)cc2)C(=O)O1 (stereo not drawn)	nt	nt	5.0	nt	nt	nt	nt	nt
CC1CCCC(C)N1CC(O)Cn1cc(/C=N\O)c2ccccc21 (stereo not drawn)	nt	nt	-3.0	nt	nt	nt	nt	nt
Cc1ccc(-c2cc(C(=O)NCCN3CCOCC3)c3ccccc3n2)o1	-6.3	-9.0	-6.1	42.8*	22.7	3.3	119.7*	89.5*
COc1ccccc1OCC(=O)N(Cc1ccc(Cl)cc1)[C@H]1CCS(=O)(=O)C1	nt	nt	-13.0	nt	nt	nt	nt	nt
CCOc1ccc(/C=C2\CCC(C3CCCC3)C2=O)cc1 (stereo not drawn)	-4.5	0.7	-16.5	2.4	1.3	-1.0	nt	nt
COc1cc2cc(C(=O)O)[nH]c2c(OC)c1OC	-3.0	1.6	-9.3	34.6*	-11.8	0.2	112.0*	73.9*
CCN(CC)CCCNC(=O)CCC(=O)Nc1ccc2nc(N3CCC(C)CC3)cc(C)c2c1	-2.8	-2.0	10.7	65.2*	-2.6	-2.0	12.0	-1.7	GDH-TPI DR=1.26*
O=C(COc1ccccc1)Nc1ccc(-c2nnc(-c3ccco3)o2)cc1	4.4	-0.3	-1.2	35.7*	3.4	-1.2	4.4	4.6
c1ccc(-c2nc3nc4ccccc4nc3n2CC2CCCO2)cc1 (stereo not drawn)	1.8	-3.7	-19.4	83.6*	33.7*	-1.1	95.9*	71.6*
SMILES	Rv3671c inh	Mtb betalactam	SSB-PriA inh	Mtb FBA inh	GDH-TPI counter-1	Mtb UGM inh	Mtb FBA inh conf	GDH-TPI counter-2	others
CC(Oc1ccc2c(c1)oc(=O)c1ccccc12)C(=O)NCCCN1CCOCC1 (stereo not drawn)	-8.5	-0.7	-15.9	63.6*	11.2	1.2	11.2	9.6	GDH-TPI DR=2.9*
COCCNC(=O)c1cc2c(-c3ccccc3F)nn(C)c2s1	-22.2	1.1	-2.2	35.1*	15.9	-0.5	116.9*	88.0*
O=c1c2ccccc2nc2c3ccccc3c(NCCO)nn12	1.9	0.9	0.2	33.1*	8.4	-0.5	+	+
C=CCn1c(N)c(C(=O)NCC2CCCO2)sc1=S (stereo not drawn)	4.0	53.2	-12.7	-4.7	21.3	0.4	nt	nt
CCOC(=O)c1cn(Cc2cccc(Cl)c2)c2cc(C)nn2c1=O	-2.6	19.8	-10.8	28.0*	11.2	1.5	67.0*	52.6*
CC(C)c1cc2cc3ccc(=O)oc3cc2o1	-2.5	6.9	-12.8	17.1	11.2	0.9	nt	nt
COCCCn1c(C(=O)NCCC2=CCCCC2)cc2c(=O)n3cccc(C)c3nc21	2.7	9.9	-2.0	6.0	0.0	1.1	nt	nt
COc1ccc2nc3c(cc2c1)c(NC(=O)C1CCCO1)nn3CC(C)C (stereo not drawn)	-0.2	-7.2	-21.8	39.3*	11.9	-0.2	-0.7	-3.2
NC(=O)C1CCN(C(=O)Cn2cnc(-c3ccccc3)cc2=O)CC1	nt	nt	-2.0	nt	nt	nt	nt	nt
O=c1c2nnn(-c3ccccc3)c2ncn1Cc1nc(-c2ccc(F)cc2)no1	nt	nt	-21.0	nt	nt	nt	nt	nt
Cc1ccccc1-c1nc2cc(NC(=O)C3CC3)ccc2o1	-9.1	24.1	-14.8	106.7*	16.1	-2.3	16.6	15.0*
CCCOC(=O)C1=C(C)NC2=C(C(=O)CC(C)(C)C2)C1c1cccnc1 (stereo not drawn)	-2.8	1.6	-1.1	35.8*	7.3	0.4	+	+
Cc1ccc(-c2cn3cccnc3n2)cc1NC(=O)COc1ccccc1	nt	nt	-6.0	nt	nt	nt	nt	nt
Cc1cc(Nc2ccc(Cl)cc2)n2ncc(-c3ccccc3)c2n1	nt	nt	-18.0	nt	nt	nt	nt	nt
Cc1cc(=O)[nH]c(-n2nc(C)c(CCC(=O)Nc3ccc(Oc4ccccc4)cc3)c2C)n1	nt	nt	13.0	nt	nt	nt	nt	nt
CN(C)c1ccc(CCNC(=O)CCc2ccccc2)cc1	nt	nt	-4.0	nt	nt	nt	nt	nt
c1ccc2c(c1)ncn2-c1ccc(-c2ccnc3ncnn23)cc1	3.8	-2.2	-10.5	-1.7	6.8	nt	nt	nt
O=[N+]([O-])c1ccc(SCCc2ccccn2)cc1	-2.7	-1.8	13.8	-1.6	13.1	0.4	nt	nt
CC(C)CCNC(=O)COc1ccc2c(c1)C(=O)CC(C)(C)O2	3.6	-8.7	-12.3	49.9*	11.8	-0.2	+	+
COc1ccc(-c2nc3ncccn3c2Br)cc1	-0.8	2.6	-11.1	49.1*	14.2	-2.8	+	186.5*
O=C(Nc1cccc(Cl)c1)Nc1nc(CC(=O)N2CCN(C(=O)c3ccco3)CC2)cs1	nt	nt	34.0	nt	nt	nt	nt	nt
Cc1cc(C=NNC(=O)c2cc3ccccc3o2)c(C)n1C	nt	nt	1.5	nt	nt	nt	nt	nt

Source: PubChem (several laboratories)
